According to the OligoGym collection:

Each sequence was assayed against CTLA4 (assay: pooled miR-30 sensor sort-seq; sequence = guide strand). Settings: shRNA.
Note: reference of the scale not given here.

Row | Sequence | sensor-assay potency score (higher = more potent)
1 | TTAGCAATTACATAAATCTGGG | -0.222
2 | TAAATCTGGGTTCCGTTGCCTA | -0.995
3 | TTTCACATTCTGGCTCTGTTGG | -0.615
4 | TTGCTCAAAGAAACAGCTGTGA | -0.0499
5 | TGGATCAATTACATAAATCTGG | -0.489
6 | TTGCTTTGCAGAAGACAGGGAT | 0.337
7 | TTTTGCTCAAAGAAACAGCTGT | 0.613
8 | TTTTCTTTAGCAATTACATAAA | -1.29
9 | ATCAATTACATAAATCTGGGTT | -0.149
10 | TCAATTACATAAATCTGGGTTC | -0.428

The sequences below were run against CTNNAL1 in the same assay as above. Settings: shRNA.

Row | Sequence | sensor-assay potency score (higher = more potent)
11 | ATTTTGTCTATCTCCACTCAGA | -0.843
12 | TTATTTGTAACTGAGACCCATC | -0.547
13 | TAGTTGATGAATTAAATCCTGG | -0.667
14 | TTGTTTTCTTGCTTTGAGCTTG | 0.085
15 | TTTCTTGATGTTATTATCTGTT | -0.648
16 | TTGAACACTGGAAGTAAGCTTT | 0.00936
17 | TTGTCTTCGTAATACACTTGTC | -0.611
18 | TTCAGCAGCAGAAATTATCTGT | 0.229
19 | TTGTAACTGAGACCCATCCGTT | -0.457
20 | TTCATTAAGACTGTGACTGATT | 0.0876
21 | TTCATTTCCAAATTGACTGAAT | 0.0043
22 | TCGACAGGTCTCAACAAGCTGC | -0.481

These sequences were tested against CTNNBIP1 in the same assay as above. Settings: shRNA.

Row | Sequence | sensor-assay potency score (higher = more potent)
23 | ATAGGTGCGCAGGAACTCCTCC | -0.215
24 | TCGGACCTTCTGCTGAATGTAC | -1.3
25 | TCTCCTCCGGACTCTTCCCGGG | -0.954
26 | ATCTCCTCCGGACTCTTCCCGG | -1.21
27 | TCTGCTGAATGTACATCTCCTC | -0.574
28 | CTGAATGTACATCTCCTCCGGA | -0.773
29 | TTGACCACCCCTGCATAGGTGC | -1.01
30 | TGATCCCATCTTCCGCAGCATG | -1.86
31 | TGGCTGTCAGGTTTGATCCCAT | -0.741
32 | TTCTGCTGAATGTACATCTCCT | -0.0119
33 | TTGATATCAGCAGAACACCTGC | -0.0972
34 | TGAATGTACATCTCCTCCGGAC | -0.75

What follows are sequences tested against CTNNBL1 in the same assay as above. Settings: shRNA.

Row | Sequence | sensor-assay potency score (higher = more potent)
35 | TATCGTGTCCGAGCAAGCCGAG | -1.14
36 | TACTCCTTGATGATATGCCTGA | -0.148
37 | ATCTCTGTCAATAATCTGCAGC | -0.982
38 | TACAGCATTCAGCTCCACCAGA | -0.685
39 | TTGTCTGGAAACTTAATCCGCA | -0.219
